Measurements from PubChem BioAssay AID1159580 (chemical genetic matrix, 2015).
Several values for one entry are separate records, joined by “and”; a condition that tells them apart may be missing. Equal entries are not always repeated. The campaign covered roughly 5,500 compounds. About 2,000 (36%) were called active. Inconclusive results (about 18%) are left out. Cut-off read from the data, not from the text of the source: active = normalized growth mostly below about 0.91 (no sharp cut-off); inconclusive = no clear call, values can overlap the other calls; inactive = mostly above about 0.92. The list shows a part of the results.

Experiment: chemical genetic growth profiling, strain panel (AID 1159580);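 note: tested at 20 µM; growth read once vehicle control cultures reached saturation at 30 °C; 1 = growth at the plate median or of vehicle wells; lower values mean less growth of the strain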
Conditions: S. cerevisiae deletion strains, growth OD

Measured: normalized growth

CCCCNc1cc(C(=O)O)cc(S(N)(=O)=O)c1Oc1ccccc1
inactive: locus YAL013W, strain DEP1, active compounds read low 0.964 | locus YAL021C, strain ccr4, active compounds read low 1.03 | locus YAL026C, strain drs2, active compounds read low 1.01 | locus YAL030W, strain snc1, active compounds read low 1.01 | locus YAL040C, strain CLN3, active compounds read low 0.946 | locus YBL061C, strain skt5, active compounds read low 0.992 | locus YBR009C, strain hhf1, active compounds read low 0.997 | locus YBR021W, strain FUR4, active compounds read low 0.985 | locus YBR023C, strain chs3, active compounds read low 0.999 | locus YBR171W, strain sec66, active compounds read low 0.998 | locus YBR229C, strain ROT2, active compounds read low 0.987 | locus YBR231C, strain swc5, active compounds read low 0.99 | locus YBR279W, strain paf1, active compounds read low 1.01 | locus YCL011C, strain gbp2, active compounds read low 1 | locus YCL016C, strain dcc1, active compounds read low 0.993 | locus YCL029C, strain bik1, active compounds read low 0.981 | locus YCL069W, strain vba3, active compounds read low 1.01 | locus YCR088W, strain abp1, active compounds read low 1.01 | locus YDL005C, strain med2, active compounds read low 0.999 | locus YDL035C, strain GPR1, active compounds read low 0.996 | locus YDL040C, strain nat1, active compounds read low 0.999 | locus YDL074C, strain BRE1, active compounds read low 1.03 | locus YDL101C, strain DUN1, active compounds read low 0.992 | locus YDL134C, strain PPH21, active compounds read low 0.965 | locus YDL185W, strain tfp1, active compounds read low 0.98 | locus YDL192W, strain arf1, active compounds read low 0.991 | locus YDR001C, strain nth1, active compounds read low 1.01 | locus YDR069C, strain doa4, active compounds read low 1.01 | locus YDR101C, strain arx1, active compounds read low 0.992 | locus YDR137W, strain rgp1, active compounds read low 1.01 | locus YDR150W, strain NUM1, active compounds read low 0.975 | locus YDR159W, strain sac3, active compounds read low 0.943 | locus YDR162C, strain NBP2, active compounds read low 0.982 | locus YDR195W, strain ref2 0.983 | locus YDR297W, strain sur2, active compounds read low 0.997 | locus YDR318W, strain mcm21, active compounds read low 0.989 | locus YDR334W, strain swr1, active compounds read low 1.02 | locus YDR335W, strain msn5, active compounds read low 1.01 | locus YDR363W, strain ESC2, active compounds read low 0.992 | locus YDR388W, active compounds read low 0.975 | locus YDR392W, strain spt3, active compounds read low 0.906 | locus YDR502C, strain sam2, active compounds read low 1.01 | locus YEL003W, strain gim4, active compounds read low 1.01 | locus YEL037C, strain rad23, active compounds read low 1 | locus YEL061C, strain CIN8 (second series), active compounds read low 1.03 | locus YEL061C, strain CIN8, active compounds read low 0.994 | locus YER002W, strain NOP16, active compounds read low 0.986 | locus YER015W, strain faa2, active compounds read low 1.01 | locus YER016W, strain bim1, active compounds read low 0.987 | locus YER110C, active compounds read low 0.978 | locus YER111C, strain swi4, active compounds read low 0.998 | locus YER155C, strain BEM2 (second series), active compounds read low 0.974 | locus YER155C, strain BEM2, active compounds read low 0.989 | locus YER167W, strain BCK2, active compounds read low 0.98 | locus YFR010W, strain ubp6, active compounds read low 1.01 | locus YGL078C, strain dbp3, active compounds read low 0.97 | locus YGL086W, strain mad1, active compounds read low 0.998 | locus YGL167C, strain pmr1, active compounds read low 1 | locus YGL173C, strain kem1, active compounds read low 0.983 | locus YGL227W, strain vid30, active compounds read low 0.992 | locus YGL240W, strain doc1, active compounds read low 0.996 | locus YGL248W, strain PDE1, active compounds read low 1 | locus YGL253W, strain hxk2, active compounds read low 1.04 | locus YGR078C, strain PAC10, active compounds read low 0.98 | locus YGR135W, strain pre9, active compounds read low 0.957 | locus YGR252W, strain gcn5, active compounds read low 0.956 | locus YHR013C, strain ard1, active compounds read low 0.972 | locus YHR027C, strain rpn1, active compounds read low 1.01 | locus YHR030C, strain SLT2, active compounds read low 0.983 and 1.03 | locus YHR079C, strain IRE1 (second series), active compounds read low 0.99 | locus YHR079C, strain IRE1, active compounds read low 1.07 | locus YHR094C, strain hxt1, active compounds read low 0.97 | locus YHR129C, strain ARP1, active compounds read low 0.99 | locus YHR142W, strain chs7, active compounds read low 1.03 | locus YHR200W, strain rpn10, active compounds read low 0.984 | locus YIL066C, strain RNR3, active compounds read low 0.997 | locus YIL073C, strain SPO22, active compounds read low 0.937 | locus YIL125W, strain kgd1, active compounds read low 0.973 | locus YIR030C, strain dcg1, active compounds read low 0.981 | locus YJL092W, strain hpr5, active compounds read low 1.01 | locus YJL095W, strain BCK1 (second series), active compounds read low 0.999 | locus YJL095W, strain BCK1, active compounds read low 1.03 and 1.02 | locus YJL115W, strain asf1, active compounds read low 1 | locus YJL129C, strain trk1, active compounds read low 1.01 | locus YJL134W, strain LCB3, active compounds read low 0.993 | locus YJL154C, strain vps35, active compounds read low 1 | locus YJL164C, strain tpk1, active compounds read low 1.01 | locus YJL166W, strain qcr8, active compounds read low 1.01 | locus YJL168C, strain set2, active compounds read low 0.982 | locus YJL187C, strain SWE1 (second series), active compounds read low 1.01 | locus YJR043C, strain POL32, active compounds read low 1 | locus YJR066W, strain TOR1, active compounds read low 0.966 | locus YJR075W, strain HOC1, active compounds read low 0.971
